PubChem BioAssay (NCI)
The panel holds about 83,000 compounds, 20% with a hit somewhere; the sample as a whole holds those more often.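 The test compound was applied at a single concentration to cells in 96-well plates for 48 hours, and percent growth was recorded.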 The source made the active and inactive calls. The calls were made as follows: active = growth percent below 10; inactive = the rest.

Test system: HL-60(TB) leukemia
Assay: NCI-60 one-dose screen, 48 h (100 = growth as untreated, 0 = no growth, -100 = all killed)
Conditions: 10 µM unless noted

SMILES | growth
C=C1C(=O)O[C@H]2[C@H]1CC/C(COC(=O)N[C@H]1C[C@H](O[C@H]3C[C@](O)(C(=O)CO)Cc4c(O)c5c(c(O)c43)C(=O)c3c(OC)cccc3C5=O)O[C@@H](C)[C@H]1O)=C\CC[C@@]1(C)O[C@@H]21 | -31.2% (active)
Cc1cccc(NC2=C(C#N)C(=O)NC3(CCCC3)S2)c1 | 89.7% (inactive)
COC(=O)CCCNc1c(-c2c(O)c(O)cc3c(O)c(-c4c(C)cc5c(-c6nc7ccccn7c6NCCCC(=O)OC)c(O)c(O)cc5c4O)c(C)cc23)nc2ccccn12 | 91.7% (inactive)
C=C1C(=O)O[C@H]2[C@H]1CC/C(Cn1cc(CNCCc3c[nH]c4ccccc34)nn1)=C\CC[C@@]1(C)O[C@@H]21 | 26.1% (inactive)
